# Measured values as given in PubChem BioAssay AID1508600 (Functional Genomics Laboratory (NCATS/FGL), 2020).
# Hit rate of the full screen: of about 53,000 sequences, about 3,700 (7%) were called active. The sample as a whole holds a higher share of actives than the screen did. Unmarked numbers belong to inactive results.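 Rule for the calls: active = gene knockdowns whose robust z-score for IL-1 alpha signal is at least 2 or at most -2, so actives lie on both sides; inactive = the rest.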
# Assay: Components of the Cytosolic LPS Sensing Pathway: Gene Identification via Genome-wide siRNA Screen;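 note: robust z of the log signal after scaling to non-targeting control siRNA wells of the plate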
# Settings: RAW264.7 macrophages, IL-1a HTRF, actives lie on both sides, screened at 100 nM (by protocol), cells primed 5 h with Pam3CSK4 first
# Outline: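 Knockdown: 100 nM siRNA, 48h, RAW264.7. Stimulation: Pam3CSK4 5 h, then LipidA via TransIT-TKO 24 h. Output: supernatant IL-1a HTRF, negative-control-normalized, log robust z-score; viability by CellTiter-Glo.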
row,Sequence,z-score
1,GGAAAACUCAUCAUACCAGTT against Ugt3a1,0.737
2,GGAUGAAGACCCAUAUGUGTT against Ap1b1,-0.287
3,GGGAUGCUUUGUUGCUGUUTT against Olfr836,0.296
4,GGCUGACACAAGAUGGCUGTT against Ebpl,2.41 (active)
5,GCGCAAACAACACAUCGUCTT against Ccpg1,0.503
6,CCUUUGUAACUGGAAUUCUTT against Olfr197,1.74
7,CCAACUCGGCUGUUUUUUATT against F11r,0.149
8,CCACGGAGACAACUUAGUATT against Scfd2,0.568
9,GGAUGGAUUACUGAAAGUUTT against Wdr35,0.715
10,GGACACAAUCCAGAACCAGTT against Angpt4,-0.189
11,GGGACAGGUUGAGGUCUAUTT against Vmn1r233,2.01 (active)
12,GGACAUCUGUGUUAAAUUUTT against Npy1r,-0.47
13,UGACUUUUGGACACGAGGCTT against Trim15,-0.159
14,GCAUCCUGAGUCCGUAUCCTT against Rbm11,1.37
15,CGCAGCCUUUACCUCCGAATT against Plekha8,-1.12
16,GGAGCUCUUUGAGUACAUCTT against Ift46,2.48 (active)
17,GCCUCGAUUCACCAAGUGUTT against Ghr,-0.663
18,CCUCUACAUCAGAGUAUGATT against Defb21,2.22 (active)
19,GGAGAAACUGGCAGACCUUTT against Washc3,-0.388
20,CGUGCUACAGAUGCGUCAUTT against Exoc8,0.783
21,GGGAAACUCUCAGAUGAAGTT against Sh2d7,-1.9
22,GGAAAUUGGUCCAGUUAUUTT against Magee1,1.37
23,GGAUCUUUUCCAAAGAAAUTT against Dusp10,-0.409

row,Sequence,z-score
1,CGGGUAUCAUCGAUUAUGGTT against Tnfaip6,-0.356
2,GGAAGGUUUCGCUUUGAAUTT against Tarm1,-0.469
3,GGAUAUGGGAAUGAAAGCATT against Nyap2,-2.21 (active)
4,GGACAUUGACACUUCCCUGTT against P2rx5,-1.85
5,CGUGCUAGUGACCAUUUACTT against Limch1,0.625
6,GGUCGAGGACAAAAAAAAATT against Dner,-2.27 (active)
7,GGCAGUAACUUAAAACAGATT against Mecp2,-0.139
8,GGGCAAGAACAACUCACUUTT against 4933404G15Rik,-2.93 (active)
9,GCAAUGCUCUAAUCCACUCTT against Npas4,0.654
10,CCGCGUCUUGCUAUGGAAGTT against Baiap2l2,0.79
11,GCAACUGCCUAGGCUUGAUTT against Slc30a7,4.79 (active)
12,AUCGUGUUUGCUGUAUUUGTT against Olfr1258,0.33
13,CACUGCUGUAAUCCCUAUGTT against Olfr1002,0.4
14,GGAAGCAUUGAUUUUCAUCTT against Prok2,1.82
15,GGUGGUACUUACUCAAAAUTT against Fgg,1.05
16,GGAAAACCAUGAAGCCAUGTT against Dnase1l3,0.69
17,GCCCGUUCCACUUUUGGAGTT against Nedd1,2.2 (active)
18,GGAAAACUUUCAAAGAGAUTT against Mc4r,0.24
19,GCCCAAGACGAAAAGAUACTT against Mrpl9,0.662
20,GGACAUCAUCCAGGAAAACTT against Bcar3,-0.347
21,GUGGCUGACAAGUUUAUCATT against Cyp2c66,-0.132
22,GGACAGUUUACUCCAGAUATT against Foxc1,2.84 (active)
23,GCACCUCUACACUUUAGAUTT against Rack1,-0.0792

row,Sequence,z-score
1,GGAAGGAGAAGAAAACAUATT against Gtf3c6,-2.13 (active)
2,GGAGGGAGCAGAUUGAAACTT against Eri2,-0.281
3,GCGAAGAGAUGCUAACUAUTT against Dhx8,-2.86 (active)
4,CCUGGCAGUAAUCACCAUUTT against Olfr1158,-0.117
5,GGCAGAUACUUCUCUGGAGTT against Sdc4,-0.498
6,GUACAUUUGCUGGAGCCUCTT against Hps6,0.395
7,GGUCGUGCAUGACAACUAUTT against Itk,2.62 (active)
8,GGACAAUGAUUUUCUGAUUTT against Sv2b,0.962
9,UAUUUCUCCCUUGCUGGUATT against Gm5168,1.18
10,GCUGAUGUCUCAACCUAGATT against Zkscan2,-1.72
11,CGUGACUAUUCUGAUAAGUTT against Arl15,0.134
12,GGAAGGAAAACCUUUCAACTT against Cyp2j6,0.975
13,CCUAAAAGCAGGCCAAAAUTT against Dhx29,-1.26
14,GGCAGUCAACAAAGAAGACTT against Metap1d,-0.711
15,GCUAAUCUAUCCGUGUCCUTT against B3gnt3,-0.522
16,CCUCCCUAAUGGUCCAUUATT against Cyp2j13,-0.517
17,GCCUUUGAUAAAAGUCCGGTT against Saxo2,-0.93
18,GGAUGUACAAUAAUUGGGATT against Pramel39,1.45
19,GCAUCGUUAUGCGCCUCACTT against Neurog2,0.297
20,GCUGGGUUGCUGAUUUUUGTT against Arl5a,-0.881
21,CGGGAAGCUAUCAUCAAAATT against Rgs13,0.12
22,GGUGUUCGAUGGACGUGAUTT against Bmp1,-0.183
23,GGAUCAUCUCCUCUACUCUTT against Olfr394,-1.84
